Results published in PubChem BioAssay (Tox21).
Results filed as inconclusive are left out. Activity calls are given as the source filed them. Calls follow the shape of the dose curve; as a rule, active = well fitted curve in the direction sought with a large enough effect in the repeat runs; inconclusive = weak or mixed curves; inactive = no such curve, though single readings can be large; an effect the other way counts as inactive or inconclusive.

Experiments:
[1] = qHTS RealTime-Glo MT Cell Viability Assay in HepG2 cells - 40 hour (AID 1224870); also: nearly all actives have a fitted effect of over 50% in size
Summary of the method: (§1)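 HepG2 cells (600/well) mixed with RealTime-Glo MT reagent, settled 5 h at 37 C/5% CO2 before compound addition. Nonlytic NanoLuc luminescence from viable-cell prosubstrate reduction read repeatedly during 40 h treatment at 37 C.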

[2] = qHTS RealTime-Glo MT Cell Viability Assay in HEK293 cells - 16 hour (AID 1224872); also: nearly all actives have a fitted effect of over 50% in size; also: potency is read from the fitted curve at half-maximal effect
Summary of the method: (§2)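 Cells + reagent dispensed (600 cells/well, HEK293) → 5 h at 37 C/5% CO2 → 23 nL compound in DMSO pinned → 40 h at 37 C → luminescence read at 0, 8, 16, 24, 32, 40 h.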

[3] = qHTS RealTime-Glo MT Cell Viability Assay in HepG2 cells - 8 hour (AID 1224873); also: nearly all actives have a fitted effect of over 55% in size
Summary of the method: as §1

[4] = A CellTox Green Cytotoxicity Assay to monitor cytotoxicity in HEK293 cells - 24 hour (AID 1224875); also: nearly all actives have a fitted effect of over 45% in size; also: potency is read from the fitted curve at half-maximal effect
Summary of the method: (§3)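 HEK293 cells premixed with CellTox Green dye were seeded at 600 cells/well and left 5 h at 37 C/5% CO2 before pin transfer of 23 nL compound in DMSO. Fluorescence from dye bound to dead-cell DNA was read during 40 h treatment.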

[5] = A CellTox Green Cytotoxicity Assay to monitor cytotoxicity in HepG2 cells - 16 hour (AID 1224876); also: nearly all actives have a fitted effect of over 45% in size; also: potency is read from the fitted curve at half-maximal effect
Summary of the method: (§4)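 HepG2 cells were seeded together with the CellTox Green dye at 600 cells/well, left 5 h at 37 C/5% CO2, then given compounds in DMSO. Fluorescence from dye bound to dead-cell DNA was read repeatedly over 40 h of treatment at 37 C.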

[6] = qHTS RealTime-Glo MT Cell Viability Assay in HepG2 cells - 32 hour (AID 1224877); also: nearly all actives have a fitted effect of over 55% in size; also: potency is read from the fitted curve at half-maximal effect
Summary of the method: (§5)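 Real-time, nonlytic viability: 600 HepG2 cells/well mixed with NanoLuc enzyme plus prosubstrate; 5 h settle, compound (DMSO) added by pintool; luminescence monitored over 40 h at 37 C.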

[7] = A CellTox Green Cytotoxicity Assay to monitor cytotoxicity in HepG2 cells - 40 hour (AID 1224879); also: nearly all actives have a fitted effect of over 40% in size; also: potency is read from the fitted curve at half-maximal effect
Summary of the method: as §4

[8] = qHTS RealTime-Glo MT Cell Viability Assay in HEK293 cells - 0 hour (AID 1224880); also: top concentration of the series differs between compounds; nearly all actives have a fitted effect of over 45% in size
Summary of the method: (§6)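 HEK293 cells mixed with RealTime-Glo reagents (NanoLuc plus cell-permeant prosubstrate) at 600 cells/well, preincubated 5 h at 37 C/5% CO2, then given 23 nL compound in DMSO. Nonlytic luminescence from viable cells was read at 0, 8, 16, 24, 32 and 40 h.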

[9] = A CellTox Green Cytotoxicity Assay to monitor cytotoxicity in HEK293 cells - 32 hour (AID 1224881); also: nearly all actives have a fitted effect of over 40% in size; also: potency is read from the fitted curve at half-maximal effect
Summary of the method: as §3

[10] = A CellTox Green Cytotoxicity Assay to monitor cytotoxicity in HepG2 cells - 0 hour (AID 1224882); also: nearly all actives have a fitted effect of over 35% in size
Summary of the method: as §4

[11] = A CellTox Green Cytotoxicity Assay to monitor cytotoxicity in HepG2 cells - 32 hour (AID 1224883); also: nearly all actives have a fitted effect of over 50% in size; also: potency is read from the fitted curve at half-maximal effect
Summary of the method: as §4

[12] = A CellTox Green Cytotoxicity Assay to monitor cytotoxicity in HEK293 cells - 8 hour (AID 1224884); also: nearly all actives have a fitted effect of over 35% in size; also: potency is read from the fitted curve at half-maximal effect
Summary of the method: as §3

[13] = qHTS RealTime-Glo MT Cell Viability Assay in HepG2 cells - 16 hour (AID 1224885); also: nearly all actives have a fitted effect of over 50% in size
Summary of the method: as §5

[14] = qHTS RealTime-Glo MT Cell Viability Assay in HEK293 cells - 24 hour (AID 1224886); also: nearly all actives have a fitted effect of over 50% in size; also: potency is read from the fitted curve at half-maximal effect
Summary of the method: as §2

[15] = A CellTox Green Cytotoxicity Assay to monitor cytotoxicity in HEK293 cells - 16 hour (AID 1224888); also: nearly all actives have a fitted effect of over 35% in size; also: potency is read from the fitted curve at half-maximal effect
Summary of the method: as §3

[16] = qHTS RealTime-Glo MT Cell Viability Assay in HepG2 cells - 0 hour (AID 1224889); also: nearly all actives have a fitted effect of over 50% in size
Summary of the method: as §5

[17] = A CellTox Green Cytotoxicity Assay to monitor cytotoxicity in HEK293 cells - 40 hour (AID 1224871); also: nearly all actives have a fitted effect of over 45% in size; also: potency is read from the fitted curve at half-maximal effect
Summary of the method: as §3

[18] = qHTS RealTime-Glo MT Cell Viability Assay in HEK293 cells - 40 hour (AID 1224874); details: RealTime-Glo luminescence; max response: stronger effect = lower value; also: nearly all actives have a fitted effect of over 50% in size; also: potency is read from the fitted curve at half-maximal effect
Summary of the method: as §6

[19] = A CellTox Green Cytotoxicity Assay to monitor cytotoxicity in HepG2 cells - 24 hour (AID 1224878); also: nearly all actives have a fitted effect of over 45% in size; also: potency is read from the fitted curve at half-maximal effect
Summary of the method: as §4

[20] = qHTS RealTime-Glo MT Cell Viability Assay in HEK293 cells - 8 hour (AID 1224887)
Summary of the method: as §6
% is scaled to controls: 0 for no effect and ±100 for the full control effect.

COc1ccc(-c2cc(=S)ss2)cc1
inactive: Potency [1] | Potency [2] | Potency [3] | Potency [4] | Potency [5] | Potency [6] | Potency [7] | Potency [8] | Potency [9] | Potency [10] | Potency [11] | Potency [12] | Potency [13] | Potency [14] | Potency [15] | Potency [16]

COC(=O)C1=C(C)NC(C)=C(C(=O)OC(C)(C)CN(C)CCC(c2ccccc2)c2ccccc2)C1c1cccc([N+](=O)[O-])c1 (configuration not stated)
inactive: Potency [17] | Potency [2] | max response [18] -18% | Potency [4] | Potency [19] | Potency [7] | Potency [8] | Potency [9] | Potency [11] | Potency [12] | Potency [14] | Potency [20] | Potency [15] | Potency [16]

CC(C)C(O)C(C)(C)CO (configuration not stated)
active: Potency [2] 0.899 µM | Potency [18] 0.899 µM | Potency [14] 0.801 µM
inactive: Potency [1] | Potency [3] | Potency [5] | Potency [6] | Potency [19] | Potency [7] | Potency [8] | Potency [9] | Potency [10] | Potency [11] | Potency [12] | Potency [15] | Potency [16]

CC(C)CC(O)CC(C)C
inactive: Potency [1] | Potency [3] | max response [18] 2.3% | Potency [4] | Potency [5] | Potency [6] | Potency [7] | Potency [8] | Potency [9] | Potency [11] | Potency [12] | Potency [13] | Potency [14] | Potency [20] | Potency [15] | Potency [16]

CC(=O)OCCC(C)CC(C)(C)C (configuration not stated)
inactive: Potency [1] | Potency [2] | Potency [3] | Potency [4] | Potency [5] | Potency [6] | Potency [7] | Potency [8] | Potency [9] | Potency [10] | Potency [11] | Potency [12] | Potency [13] | Potency [14] | Potency [20] | Potency [15] | Potency [16]

O=C1OC(=O)c2c(Br)c(Br)c(Br)c(Br)c21
inactive: Potency [1] | Potency [3] | max response [18] -18% | Potency [4] | Potency [19] | Potency [7] | Potency [8] | Potency [9] | Potency [10] | Potency [11] | Potency [13] | Potency [14] | Potency [20] | Potency [15] | Potency [16]

O=C1c2ccccc2C(=O)c2c(O)ccc(O)c21
active: Potency [5] 24.5 µM | Potency [19] 24.5 µM | Potency [7] 24.5 µM | Potency [11] 24.5 µM | Potency [12] 27.5 µM | Potency [15] 30.9 µM
inactive: Potency [1] | Potency [2] | Potency [3] | max response [18] 5.32% | Potency [6] | Potency [8] | Potency [10] | Potency [13] | Potency [14] | Potency [20] | Potency [16]

BrC(Br)C(Br)Br
inactive: Potency [1] | Potency [2] | Potency [3] | max response [18] -12.1% | Potency [4] | Potency [5] | Potency [19] | Potency [7] | Potency [8] | Potency [9] | Potency [10] | Potency [11] | Potency [13] | Potency [14] | Potency [15] | Potency [16]

CCCCCCCCCCCCCOS(=O)(=O)O
active: Potency [4] 24.5 µM
inactive: Potency [1] | Potency [2] | Potency [3] | max response [18] -4.56% | Potency [6] | Potency [8] | Potency [10] | Potency [12] | Potency [13] | Potency [14] | Potency [20] | Potency [15] | Potency [16]

CN1CCCN(C(c2ccccc2)c2ccc(Cl)cc2)CC1 (configuration not stated)
inactive: Potency [2] | Potency [3] | Potency [10] | Potency [12] | Potency [20] | Potency [15]
active: Potency [17] 26.8 µM | Potency [4] 23.9 µM | Potency [5] 23.9 µM | Potency [6] 23.9 µM | Potency [7] 21.3 µM | Potency [9] 26.8 µM | Potency [11] 21.3 µM

CC/C=C\C/C=C\C/C=C\CCCCCCCC(=O)OCC
inactive: Potency [1] | Potency [2] | Potency [3] | max response [18] -15.2% | Potency [4] | Potency [6] | Potency [7] | Potency [9] | Potency [10] | Potency [11] | Potency [12] | Potency [13] | Potency [14] | Potency [15] | Potency [16]

CC(CN(CCN(CC(C)OCCO)CC(C)OCCO)CC(C)OCCO)OCCO (configuration not stated)
active: Potency [2] 18.8 µM | Potency [18] 23.7 µM | Potency [14] 23.7 µM
inactive: Potency [1] | Potency [3] | Potency [4] | Potency [6] | Potency [8] | Potency [10] | Potency [12] | Potency [13] | Potency [15] | Potency [16]
